# Compounds with a hit are over-represented: about 2.8% of the library has one in this group of screens.
# ATXN2 expr inh – Primary qHTS for Inhibitors of ATXN expression | HEK-293 ATXN2-luciferase reporter, luminescence, 24 h | Potency, µM (series often up to 57 µM), without a hit: at the highest dose activity change, negative = inhibition, actives largely listed as inhibitors | 360,000 tested, 0.72% active; note: % is set by controls: 0 for no effect and ±100 for the full control effect; nearly all actives have a fitted effect of over 55% in size
#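 qHTS (up to 57 uM final) was run with 24 h compound exposure of reporter cells at 37 °C. Each well was multiplexed: SteadyGlo luminescence measured ATXN2-luciferase expression after a fluorogenic Gly-Phe-AFC viability readout (25 uM final).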
# HepG2 tox – qHTS for Inhibitors of TGF-b: Cytotox Counterscreen. 410,000 tested, 0.76% active. AID 588856, 2011. HepG2 CAGA-GFP viability, ATP luminescence, 18 h. Potency, µM (doses to about 46.1 µM), for the others: at the top dose activity change, negative = cytotoxicity, hits mostly cytotoxic
#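 CellTiter-Glo luminescence gave cytotoxicity after 18 hours at 37 degrees C. The cells were HepG2 CAGA-GFP in 1% FBS DMEM, stimulated with 500 pg/mL TGF-beta after compound addition. %Activity was normalised to no-cell wells (complete cell-killing) and DMSO (no toxicity), and curves were fitted and classified.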
# TGFb inhibitor – qHTS for Inhibitors of TGF-b | HepG2 CAGA-GFP TGF-b/SMAD3 reporter, GFP fluorescence, 18 h; TGF-beta stimulated, 500 pg/mL final | Potency, µM (doses to about 46.1 µM), without a hit: at the top dose activity, negative = inhibition, actives largely listed as inhibitors | 410,000 tested, 1.2% active; note: % is set by controls: 0 for no effect and ±100 for the full control effect; nearly all actives have a fitted effect of over 65% in size
#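 HEPG2 CAGA-GFP reporter cells (1000/well, DMEM with 1% FBS) received compounds, then recombinant TGF-beta at 500 pg/mL final for 18 hours at 37 degrees C. Per-cell GFP summed per well was normalised to unstimulated and stimulated DMSO controls before curve fitting.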
# ATXN viability – Viability Counterscreen for Primary qHTS for Inhibitors of ATXN expression | S2 cells (HEK-293 line with an ATXN2-luciferase reporter) viability, CellTiter-Fluor protease fluorescence, 24 h | Potency, µM (top dose mostly 56.7 µM), most hits filed as cytotoxic | 400,000 tested, 0.49% active | AID 651635, 2014; note: nearly all actives have a fitted effect of over 40% in size
# HTT aggregate – qHTS Multiplex Assay to Identify Dual Action Probes in a Cell Model of Huntington: Aggregate Formation (GFP). Potency, µM (doses to about 46.1 µM), for the others: at the top dose activity change, negative = inhibition, hits mostly inhibitors. AID 1688, 2009. 220,000 tested, 1.1% active. PC12 HttQ103-GFP aggregates, Acumen cytometry, 40 h; note: % is set by controls: 0 for no effect and ±100 for the full control effect; nearly all actives have a fitted effect of over 60% in size
#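 Aggregates are detected as GFP objects 1–25 µm with signal 6 STDEV over background in lysates of induced PC12 cells. These carry Huntingtin exon 1 with 103 glutamines fused to GFP under an ecdysone promoter; compounds titrated.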
# HTT cytoprotect – qHTS Multiplex Assay to Identify Dual Action Probes in a Cell Model of Huntington: Cytoprotection (ATP); PC12 HTT-Q103 induced, cytoprotection, ATP luminescence, 40 h; Potency, µM (series often up to 56.4 µM), for the others: cytoprotection (ATP increase), actives largely listed as activators; 230,000 tested, 0.14% active; note: % of control where 0% means no effect; nearly all actives have a fitted effect of over 45% in size
#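 Rat PC12, Q103 Htt exon1-GFP fusion, ecdysone promoter; tebufenozide inducer 100 nM final; compound titration; qHTS, 1500 cells/well; ATPlite luminescent read.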
# Starred values were filed as active, the others as inactive; i = inactive; ? = inconclusive; / = no result given; [ ] = remark or other dose. Calls come from the whole dose curve; as a rule, active = well fitted curve in the direction sought with a large enough effect; inconclusive = small, poorly fitted or top-dose-only effect, or another doubt; inactive = no such curve, though single readings can be large; an effect the other way counts as inactive or inconclusive. Potency is the fitted concentration of half-maximal effect.
SMILES,ATXN2 expr inh,HepG2 tox,TGFb inhibitor,ATXN viability,HTT aggregate,HTT cytoprotect
CS(=O)(=O)c1ccc(-c2ccc3c(c2)CC(CNC(=O)C2(N4CCOCC4)CCCCC2)O3)cc1 (stereo unspecified),/,/,/,i,/,/
CCCCCCn1c(=O)n2n(c1=O)[C@@H]1CN(S(=O)(=O)c3ccc(C)cc3)C[C@]1(O)[C@@H](OC(=O)NC1CC1)C2,5%,3%,-1%,i,/,/
CCN1CSC(=S)N(Cc2ccc(OC)cc2)C1,/,7.9µM*,4µM*,?,17%[9.22 µM],-35%[0.074 µM]
CC(C)=CCC/C(C)=C/CNC(=O)C[C@H]1C[C@H](C(=O)N2CCOCC2)[C@@]2(C)c3[nH]c4cc(-c5ccco5)ccc4c3CCN2C1=O,?,-77%,13µM*,/,/,/
Cc1ccc2[nH]c(=O)c(CN(CCCO)Cc3nnnn3Cc3ccccc3)cc2c1,/,-22%,-14%,/,/,/
COc1ccc(CN2CC[C@H]3C=CC[C@@H](C(=O)Nc4ccc(Cl)cc4Cl)[C@H]3C2=O)cc1OC,/,-3%,?,/,/,/
CC(C)CC(=O)Nc1n[nH]c2c1CN(C(=O)C1CCN(C)CC1)C2(C)C,1.1µM*,/,/,/,/,/
Cc1nc(Nc2ccc(Cl)cc2Cl)sc1C(=O)Nc1ccccc1,-13%[11.3 µM],-2%,?,i,?,15%[10 µM]
COc1ccc(OCCNC(=O)C2(C)CCN2Cc2ccc3ccccc3c2)cc1 (stereo unspecified),?,-56%,14µM*,?,/,/
CNC[C@@H](Cc1ccccc1)NC[C@@H](CC1CCCCC1)NCCCc1ccccc1,?,13µM*,?,20µM*,/,/
c1ccc2c(c1)OCC(c1csc3ncnc(N4CCCCC4)c13)O2 (stereo unspecified),-23%,-46%,-3%,i,11µM*,24%[10 µM]
COC(=O)c1ccccc1NC(=O)C1CCC(=O)N1S(=O)(=O)c1ccc(C)cc1 (stereo unspecified),-8%,-2%,0%,i,18%,-8%
COc1cc(NC(=O)Nc2nc(C(N)C(C)C)cs2)cc(OC)c1OC (stereo unspecified),-17%,-11%,-9%,?,/,/
O=C(Nc1nc2ccccc2[nH]1)c1ccccc1F,2%,2.2µM*,1%,i,-12%,-170%[0.074 µM]
Cc1ccc(-c2cn(-c3cccc(Cl)c3)c(S(=O)(=O)CC(=O)Nc3cccc(C)c3)n2)cc1,-18%,-28%,?,?,/,/
CCC(O)c1cnc(OCc2ccccc2)nc1OCc1ccccc1 (stereo unspecified),/,14µM*,?,i,/,/
O=C(COc1ccc(Cl)cc1Cl)Nc1ccccn1,2.8µM*,-38%,8%,i,22%,0%
O=C(Nc1ccc2c(c1)CCC2)C1CCN(c2c3c(nc4ncnn24)CCC3)CC1,?,-55%,?,i,11µM*,5%[10 µM]
COc1ccc(CNC(=O)Cn2cnc3c(SC)nc(N)nc32)cc1,-11%,7%,-14%,i,/,/
c1ccc2c(Nc3nc(-c4ccncc4)nc4ccccc34)cccc2c1,-23%,-64%,-16%,i,19%[9.22 µM],?
CCN(CC)c1cc(C)c2cc(NC(=O)c3ccc(F)cc3Cl)ccc2n1,?,-27%,0%,?,/,/
COc1ccc(-c2cc(C(F)(F)F)c3c(n2)sc2c(O)cc(=O)[nH]c23)c(OC)c1,-12%,2.2µM*,8%,i,-29%,-19%[10 µM]
CCCc1[nH]nc2c1C(c1cn[nH]c1-c1ccc(F)cc1)C(C#N)=C(N)O2 (stereo unspecified),-1%,-25%,?,i,11µM*,0%[1.9 µM]
COc1ccc(C(=O)/C=C/C(=O)N(CC(=O)NC2CCCCC2)CC2CCCO2)c(O)c1 (stereo unspecified),3.8µM*,13µM*,?,4µM*,-8%[9.22 µM],-32%[10 µM]
